The structures appear in SMILES notation. Several values for one entry are separate records, joined by “and”; a condition that tells them apart may be missing. Identical values can stand only once. Hit rate of the full screen: of about 410,000 compounds, about 18,000 (4.4%) were called active. Not shown: some 7% with an inconclusive outcome. No stated cut-off is given here; in the data, active means activity change below about -60%; inconclusive means no clear call, values can overlap the other calls; inactive means above about -39%. The entries come from a sample that favours actives as a whole. Where a structure was tested more than once in an assay, its records may differ in their call.
On the % scale 0 is the no-effect control and ±100 the full control effect.

The assay can be described thus: qHTS Assay for inhibitors of the human cytomegalovirus (HCMV). The note with it: HFF cells, HCMV-luciferase reporter, 72 h; at 57.5 µM; stronger effect = lower value. The method in brief: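 After 16 h attachment at 37C, HFF cells received test compound and HCMV-luciferase (1 PFU/cell); reporter luminescence read 72 h later, data normalized against buffer-only and known inhibitor Salinomycin.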
(In qHTS, concentration-response curves come from the screen itself.)
In the case of `CCN(Cc1ccccc1)Cc1c(O)ccc2c(=O)c(-c3ccc(Cl)cc3Cl)coc12`, the activity change, negative = inhibition was 1.81% (inactive).

As to `Cc1ccc(NC(=O)N2c3ccccc3SC2c2ccco2)c(C)c1` (stereo not drawn), the activity change, negative = inhibition was -32.4% (inactive).

Consider `O=C(c1ccco1)N(Cc1nc2ccccc2c(=O)[nH]1)C1CCCC1`, for which the activity change, negative = inhibition is -0.921% (inactive).

Regarding `C=CCSc1nnc(Cn2c(=O)sc3ccccc32)n1C`, the activity change, negative = inhibition is -2.22% (inactive).

`CCCOC(=O)c1c(NC(=O)c2cc3nc(-c4ccc(OC)cc4)cc(C(F)(F)F)n3n2)sc2c1CCCC2`: the activity change, negative = inhibition was -2.77% (inactive).

In the case of `CCCN(c1ccc(C)cc1)c1nc(=O)c2cccnc2s1`, the activity change, negative = inhibition is -20.6% (inactive).

Take `CCc1ccc(NC(=O)C(C)OC(=O)/C=C/c2cccc([N+](=O)[O-])c2)cc1` (stereo not drawn): the activity change, negative = inhibition is 7.98% (inactive).

Regarding `Cc1ccc(N(Cc2ccccc2O)C(=O)c2ccccc2F)cc1`, the activity change, negative = inhibition is -8.68% (inactive).

`CCOc1ccc(S(=O)(=O)N2CCCCC2)cc1NC(=O)CN1CCCC1c1cccs1` (stereo not drawn): the activity change, negative = inhibition is -90% (active).

For the compound `C/C(=N\NC(=O)c1ccoc1C)c1ccccc1O`, the activity change, negative = inhibition was -91.4% (active).

As for `O=C(NCc1cc(F)cc(C(F)(F)F)c1)C1CCC(=O)N(C2CCCC2)C1` (stereo not drawn), the activity change, negative = inhibition was 8.32% (inactive).

Consider `COc1ccc2c(c1)C(c1cccs1)=NNC(c1cccnc1)=N2`, for which the activity change, negative = inhibition was -22.6% (inactive).

Consider `Fc1cccc(-c2nc3c(N4CCOCC4)nccc3[nH]2)c1`, for which the activity change, negative = inhibition was 6.37% (inactive).

In the case of `COc1ccc2ncc3c(-c4ccc(C)c(C)c4)nn(CC(=O)NC4CCCC4)c3c2c1`, the activity change, negative = inhibition was 14.2% (inactive).

Take `COC(=O)Cc1[nH]n(-c2nc3ccccc3s2)c(=O)c1C(C)=Nc1ccc(OC)cc1`: the activity change, negative = inhibition is -94.3% (active).

Take `Cc1nc2nc(SCC(=O)N(Cc3ccccc3)C(C)C)nn2c(C)c1Cc1ccccc1Cl`: the activity change, negative = inhibition is -0.509% (inactive).

In the case of `CCN(CCCNC(=O)Cn1ncc2c([nH]c3ccccc32)c1=O)c1cccc(C)c1`, the activity change, negative = inhibition was 19.5% (inactive).

As for `COc1ccc2c(Sc3ccc(C)cc3)c(C(=O)NC(C)c3ccccc3)[nH]c2c1` (stereo not drawn), the activity change, negative = inhibition is -4.72% (inactive).

For `Cn1ccc(=Nc2ccc(NC(=O)c3ccc(N=c4ccn(C)c5ccc([N+](=O)[O-])cc45)cc3)cc2)cc1`, the activity change, negative = inhibition was -96.1% (active).

Turning to `COc1cc(Cl)cc(C2NC(=O)NC(C)=C2C(=O)NCc2ccccc2)c1O` (stereo not drawn), the activity change, negative = inhibition was 3.06% (inactive).

On to `O=C(Cc1ccc(Cl)cc1)NCCN1CCN(C(=O)Cc2ccc(Cl)cc2)CC1`, for which the activity change, negative = inhibition was -18.4% (inactive).

Take `CCOC(=O)CC1COCCN1C(=O)c1cc(COc2ccc(F)c(F)c2)on1` (stereo not drawn): the activity change, negative = inhibition was 53.9% (inactive).

In the case of `O=C1c2cccc3c([N+](=O)[O-])ccc(c23)C(=O)N1CC1CCCO1` (stereo not drawn), the activity change, negative = inhibition was -82.1% (active).

Turning to `Cc1cc(S(=O)(=O)NCC(C)C)ccc1OCC(=O)NC1CC1`, the activity change, negative = inhibition is -9.36% (inactive).

With `CCCSc1ncc(Cl)c(C(=O)Nc2c(C(=O)Nc3ccccc3)oc3ccccc23)n1`, the activity change, negative = inhibition was -20.1% (inactive).

In the case of `CCOC(=O)c1cccn1C1C(=O)N(Cc2ccc(OC)cc2)c2c(F)cccc21` (stereo not drawn), the activity change, negative = inhibition was -32% (inactive).

For the compound `O=C(NCc1cccnc1)c1ccc(CS(=O)(=O)c2ccc(Br)cc2)o1`, the activity change, negative = inhibition was -24.5% (inactive).

As to `Cc1cccc(C(=O)OC(C)C(=O)NC2CCCc3ccccc32)c1O` (stereo not drawn), the activity change, negative = inhibition is -10.7% (inactive).

With `CCCCC(CC)CNC(=O)C1CCN(S(=O)(=O)c2cccc3nsnc23)CC1` (stereo not drawn), the activity change, negative = inhibition was -8.64% (inactive).

Consider `COc1cccc(CNC(=O)C(=O)NCC(c2cccs2)S(=O)(=O)c2ccccc2)c1` (stereo not drawn), for which the activity change, negative = inhibition was -19.1% (inactive).

For the compound `Cn1c(=O)c2c(nc(SCC(=O)Nc3ccc(F)cc3)n2Cc2ccccc2)n(C)c1=O`, the activity change, negative = inhibition is 5.41% (inactive).

`COc1cc(C(=O)NNC(=O)c2ccc(S(=O)(=O)N3CCCCC3)cc2)cc(OC)c1OC`: the activity change, negative = inhibition was 41.5% (inactive).

`O=C(NNC(=O)c1ccco1)Nc1ccccc1`: the activity change, negative = inhibition was -62% (active).

With `CCCn1c2ccccc2c2cnn(CC(=O)NCCCN3CCCCC3CC)c(=O)c21` (stereo not drawn), the activity change, negative = inhibition was 5.34% (inactive) and -76.4% (active).

Consider `CCOc1ccc(Nc2c(S(=O)(=O)c3ccccc3)cnc3ccccc23)cc1`, for which the activity change, negative = inhibition was -70% (active).

Regarding `CC(C)=CCc1c(O)c(CC=C(C)C)c2occ(-c3ccc(O)cc3)c(=O)c2c1O`, the activity change, negative = inhibition is -100% (active).

As to `NC1=CC(=O)C(=O)c2cccnc21`, the activity change, negative = inhibition was -78.2% (active).

As for `COc1ccccc1NC(=O)c1cc(Cl)nnc1Cl`, the activity change, negative = inhibition was -22.5% (inactive).

As to `O=C(CN1CCCCCC1)Nc1ccc(Br)cc1Br`, the activity change, negative = inhibition is 32.3% (inactive).

On to `CCOC(=O)c1cc2c(=O)n3ccccc3nc2n(CCCOC)c1=NC(=O)C(C)(C)Oc1ccc(Cl)cc1`, for which the activity change, negative = inhibition was 6.81% (inactive).

Regarding `CCCCNC(=O)c1cc(-c2ccc(Cl)c(Cl)c2)on1`, the activity change, negative = inhibition was 27.6% (inactive).

As to `Cc1ccc(S(=O)(=O)N(C)C)cc1NC(=O)COC(=O)/C=C/c1cccs1`, the activity change, negative = inhibition is -32.1% (inactive).

As for `CCOC(=O)C1=C(CC)Nc2ccccc2N=C1N`, the activity change, negative = inhibition is 40.2% (inactive).

As to `CCOc1cc(C(=O)NCCc2csc3nc(-c4ccc(C)cc4)nn23)cc(OCC)c1OCC`, the activity change, negative = inhibition is -29.1% (inactive).

In the case of `CCOC(=O)c1c(C)[nH]c(C)c1S(=O)(=O)N(C)CC(=O)N1CCN(c2ccccc2)CC1`, the activity change, negative = inhibition is -3.36% (inactive).

In the case of `OC(CNCC1CCCO1)Cn1c2ccc(Br)cc2c2cc(Br)ccc21` (stereo not drawn), the activity change, negative = inhibition is 2.12% (inactive).

Consider `O=C(NCc1ccccc1)C(=O)NCC(c1ccco1)S(=O)(=O)c1ccc(Cl)cc1` (stereo not drawn), for which the activity change, negative = inhibition was -24.1% (inactive).

As for `C/C(=N/NC(=O)c1ccn(C)n1)c1ccncc1`, the activity change, negative = inhibition is 22.2% (inactive).

Regarding `CNc1ccc(-c2nc(-c3ccco3)no2)cc1[N+](=O)[O-]`, the activity change, negative = inhibition is 102% (inactive).

For `Cc1ccc(C(=O)Nc2nnc(C3=COCCO3)o2)cc1C`, the activity change, negative = inhibition was -0.804% (inactive).

With `CCOc1ccc(-c2cc(C)n3nc(C(=O)Nc4ccc(C)c(C)c4)cc3n2)cc1`, the activity change, negative = inhibition is -5.97% (inactive).

Take `CC1CCCN(CCOCCOc2ccccc2-c2ccccc2)C1` (stereo not drawn): the activity change, negative = inhibition was -71.7% (active).

Take `CN1OC[C@@H]2CN(C(=O)C(C)(C)C)[C@H](c3ccc(-n4ccnc4)cc3)C[C@@H]21`: the activity change, negative = inhibition is 22.3% (inactive).

Turning to `COc1ccccc1N(CC(=O)Nc1c(C)n(C)n(-c2ccccc2)c1=O)S(=O)(=O)c1ccccc1`, the activity change, negative = inhibition is -32% (inactive).

Take `COc1ccc(CC(=O)Nc2ccc3c(c2)CCC3)cc1S(=O)(=O)N1CCOCC1`: the activity change, negative = inhibition was -10.6% (inactive).

Take `Cc1ccc2nc(COc3ccc(NC(=O)COc4ccccc4F)cc3)cc(=O)n2c1`: the activity change, negative = inhibition is 20.4% (inactive).

`CC(=N\NC(=O)c1cc(Br)ccc1O)/C(=N/O)C(=O)Nc1ccccc1`: the activity change, negative = inhibition was 0% (inactive).

`COc1ccc(N2CCN(C(=S)Nc3ccc(S(N)(=O)=O)cc3)CC2)cc1`: the activity change, negative = inhibition is 9.64% (inactive).

As to `CC(=O)Nc1ccc(NC(=O)COc2ccc(S(=O)(=O)NC(C)c3ccccc3)cc2)cc1` (stereo not drawn), the activity change, negative = inhibition was 28.7% (inactive).

Regarding `COc1cccc(C(=O)Nc2ccc(-c3cc(C(F)(F)F)nn3-c3ccccc3)cc2)c1`, the activity change, negative = inhibition is -87.7% (active).

Take `COc1ccc(CNC(=O)C(C)n2nc(C)c3c(C)n(-c4ccccc4)nc3c2=O)c(OC)c1` (stereo not drawn): the activity change, negative = inhibition was -15.4% (inactive) and -69.2% (active).

Take `CCN(C(=O)COC(=O)c1cc(S(=O)(=O)N2CCc3ccccc32)ccc1OC)C1CCS(=O)(=O)C1` (stereo not drawn): the activity change, negative = inhibition is -18% (inactive).

`COc1ccc(S(=O)(=O)NCc2cccn2Cc2cccc(C)c2)cc1Cl`: the activity change, negative = inhibition is -8.25% (inactive).

Consider `COc1ccc(CN2CCNC(=O)C2CC(=O)NCc2cn[nH]c2-c2ccccc2)c(F)c1` (stereo not drawn), for which the activity change, negative = inhibition was -65.5% (active).

Regarding `Cc1ccccc1OCc1ccc(-c2nc(C#N)c(N3CCCCC3)o2)o1`, the activity change, negative = inhibition is -23.6% (inactive).

Turning to `COc1cccc(CNC(=O)C2CCC(CNS(=O)(=O)c3cccs3)CC2)c1` (stereo not drawn), the activity change, negative = inhibition is -3.87% (inactive).

In the case of `CC(=O)Nc1ccc(S(=O)(=O)N2CCC(C(=O)NC3CC3)CC2)cc1`, the activity change, negative = inhibition is 6.71% (inactive).

`COc1ccc(-c2csc(-c3c(N)c(C(=O)c4ccc(OC)c(OC)c4)n4ccccc34)n2)cc1`: the activity change, negative = inhibition was 9.65% (inactive).

For the compound `CN(C)CCCN(C(=O)c1ccc(S(=O)(=O)N2CCCCCC2)cc1)c1nc2ccc(Br)cc2s1`, the activity change, negative = inhibition was -66.2% (active).

As for `CC(NC(=O)c1cccc(S(=O)(=O)N2CCc3ccccc3C2)c1)c1ccco1` (stereo not drawn), the activity change, negative = inhibition was -21.6% (inactive).

Regarding `O=C(CCc1nc(CN2CCN(S(=O)(=O)c3ccc(Cl)cc3)CC2)no1)N1CCCCC1`, the activity change, negative = inhibition was 30.2% (inactive).

On to `CN(C)S(=O)(=O)c1ccc(C(=O)NCC(C)(C)N2CCOCC2)cc1`, for which the activity change, negative = inhibition was -39.4% (inactive).

Turning to `CCN(CC)CCNC(=O)c1cc2c(=O)oc3ccc(C)cc3c2s1`, the activity change, negative = inhibition was 3.23% (inactive).

For `COc1ccc(OC)c(CNC(=O)c2c3c(nc4ccccc24)C(=O)N(C2CCCCC2)C3)c1`, the activity change, negative = inhibition is 18.7% (inactive).

Take `CC(C)(C)OC(=O)N1CCC(c2c(C(=O)Nc3ccc4c(c3)OCO4)cnn2-c2ccccc2)CC1`: the activity change, negative = inhibition is -8.71% (inactive).

Take `Cc1ccccc1CSCCNC(=O)c1ccc(Cl)c(S(=O)(=O)N2CCOCC2)c1`: the activity change, negative = inhibition is -33.1% (inactive).

Consider `CCN(CC)C(=O)C1=C(C)N(Cc2ccc(C(C)(C)C)cc2)C(=O)C(CC(=O)NCc2cccc3ccccc23)C1` (stereo not drawn), for which the activity change, negative = inhibition was 16.5% (inactive).

`COc1cc(C(=O)NCCS(=O)(=O)N2CCN(c3ccccc3)CC2)cc(OC)c1OC`: the activity change, negative = inhibition was 38.7% (inactive).

As for `CC(C)Sc1oc(-c2cccs2)nc1S(=O)(=O)c1ccc(Cl)cc1`, the activity change, negative = inhibition was 0.0343% (inactive).

`CCCCc1cc(=O)oc2c(C)c(OCC(=O)N3CCC(C(N)=O)CC3)ccc12`: the activity change, negative = inhibition is -17.9% (inactive).

On to `CCc1ccc(S(=O)(=O)Nc2cc3c(C(=O)OCc4ccccc4)c(C)oc3c3ccccc23)cc1`, for which the activity change, negative = inhibition was 8.24% (inactive).

For `COC(=O)CCNc1ccc2c(c1)OCCO2`, the activity change, negative = inhibition is -79.1% (active).

Consider `O=C(Nc1ccccc1)N1CCC(C(=O)N2CCN(Cc3ccccc3)CC2)CC1`, for which the activity change, negative = inhibition was 0% (inactive).

In the case of `CCCOC(=O)c1c(NC(=O)c2cnn3c2NC(c2ccccc2)CC3C(F)(F)F)sc2c1CCCC2` (stereo not drawn), the activity change, negative = inhibition was -29.2% (inactive).

For `O=C(c1cc(C(=O)N2CCN(c3ccc(F)cc3)CC2)cc([N+](=O)[O-])c1)N1CCN(c2ccc(F)cc2)CC1`, the activity change, negative = inhibition is -66.2% (active).

With `COc1cccc(-n2cc(C(=O)NCc3cccc(Cl)c3)c3ccccc3c2=O)c1`, the activity change, negative = inhibition is -23.6% (inactive).

Consider `Cc1ccc(-n2c(SCC(=O)c3ccccc3)nc3c([nH]c4ccccc43)c2=O)cc1`, for which the activity change, negative = inhibition is 37% (inactive).

On to `COc1ccc(CC(=O)Nc2ccc(-c3nc4ccccc4s3)c(C)c2)cc1`, for which the activity change, negative = inhibition is 52.5% (inactive).

(Values after PubChem BioAssay AID1259415 (National Center for Advancing Translational Sciences (NCATS), 2018).)
